10 molecules from PubChem BioAssay (Tox21) can be followed below.

Unmarked numbers belong to inactive results. Results filed as inconclusive are left out. Active and inactive are the calls of the source. The call rests on the fitted dose curve; in most records, active means well fitted curve in the direction sought with a large enough effect in the repeat runs; inconclusive means weak or mixed curves; inactive means no such curve, though single readings can be large; an effect the other way counts as inactive or inconclusive.

The nature of test [1]: Caspase-3/7 induction in HepG2 cells by small molecules, qHTS assay (AID 1346978). Further: nearly all actives have a fitted effect of over 15% in size. The method in brief: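 Wild-type HepG2 cells, 2,000/well, settled 5 hr at 37 C and 5% CO2, then compound-treated for 17 hr; caspase-3/7 activity read by luminescent Caspase-Glo 3/7 after 30 min at room temperature.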
Test [2] in a line: Caspase-3/7 induction in CHO-K1 cells by small molecules, qHTS cell viability counter screen (AID 1346979). Further: nearly all actives have a fitted effect of over 35% in size. Further: potency means the concentration at half of the fitted maximal effect. The method in brief: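 Multiplexed with Caspase-Glo 3/7 in CHO-K1 cells, this counter screen added CellTiter-Fluor after 16hr of compound exposure and recorded fluorescence 1hr later.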
On the technique in general: Quantitative high-throughput screening tests each substance at several concentrations.

Test [3] is described as follows: Caspase-3/7 induction in CHO-K1 cells by small molecules, qHTS assay (AID 1346980). Further: nearly all actives have a fitted effect of over 15% in size. The method in brief: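 Wild-type CHO-K1 cells exposed to compounds for 17hr at 37 C, 5% CO2. Caspase-3/7 activity then measured by Caspase-Glo 3/7 luminescence after 30min at room temperature.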
Test [4] addresses Nuclear receptor subfamily 1 group I member 2 (Homo sapiens) (UniProt O75469). Nature of the test: Human pregnane X receptor (PXR) small molecule agonists, qHTS assay (AID 1346982). Further: nearly all actives have a fitted effect of over 35% in size. Further: potency means the concentration at half of the fitted maximal effect. The method in brief: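 PXR-Luc HepG2 cells (CYP3A4 promoter-driven luciferase) were seeded in medium with 5% charcoal-stripped FBS, left 5 hr at 37 C, then exposed to compounds in DMSO for 24 hr. Luminescence was read after ONE-Glo addition.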

In test [5] the target is Cytochrome P450 2D6 (Homo sapiens) (UniProt P10635). Nature of the test: Cytochrome P450 Family 2 Subfamily D Member 6 (CYP2D6) small molecule antagonists: luciferase reporter qHTS assay (AID 1671196). Further: nearly all actives have a fitted effect of over 50% in size. Further: potency means the concentration at half of the fitted maximal effect. The method in brief:
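CYP2D6 enzyme–substrate mix was held with compound for 10 min at room temperature, then NADPH regeneration solution was added and the reaction ran 1 h at room temperature. Luciferin product was detected by luminescence after 20 min with detection reagent.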
For orientation: Reporter assays use an easily measured gene product as a stand-in for the process of interest.

Test [6] has as its target Cytochrome P450 2C19 (Homo sapiens) (UniProt P33261). Nature of the test: Cytochrome P450 Family 2 Subfamily C Member 19 (CYP2C19) small molecule antagonists: luciferase reporter qHTS assay (AID 1671197). Further: nearly all actives have a fitted effect of over 65% in size. Further: potency means the concentration at half of the fitted maximal effect. The method in brief:
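Relative luminescence units recorded 20 min after the detection reagent stopped a 1 h, 37C CYP2C19 reaction on proluciferin substrate, which was started by NADPH regeneration following 10 min room-temperature compound preincubation; ketoconazole positive control.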

The target in test [7] is Cytochrome P450 1A2 (Homo sapiens) (UniProt P05177). Kind of test: Cytochrome P450 Family 1 Subfamily A Member 2 (CYP1A2) small molecule antagonists: luciferase reporter qHTS assay (AID 1671199). Further: nearly all actives have a fitted effect of over 50% in size. Further: potency means the concentration at half of the fitted maximal effect. The method in brief:
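Human CYP1A2 activity measured with a P450-Glo proluciferin substrate; compounds in DMSO preincubated 10 min at room temperature with enzyme-substrate mix, then NADPH regeneration system added for 1 h. Luciferin detection reagent, 20 min, luminescence read.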

The target of test [8] is Voltage-gated inwardly rectifying potassium channel KCNH2 (Homo sapiens) (UniProt Q12809). Kind of test: Human Ether-a-go-go-Related Gene (hERG) channel small molecule antagonists: fluorescence cell-based qHTS assay (AID 1671200). Further: nearly all actives have a fitted effect of over 50% in size. Further: potency means the concentration at half of the fitted maximal effect. The method in brief:
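Cell line hERG-U2OS; dye FluxOR II, 1 h RT dark; Tl+ stimulus; ex 480/em 540 nm, read each second for 2 min.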

Test [9] deals with Cytochrome P450 3A4 (Homo sapiens) (UniProt P08684). Nature of the test: Cytochrome P450 Family 3 Subfamily A Member 4 (CYP3A4) small molecule antagonists: luciferase reporter qHTS assay (AID 1671201). Further: nearly all actives have a fitted effect of over 50% in size. Further: potency means the concentration at half of the fitted maximal effect. The method in brief: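 Room-temperature assay throughout: 10 min compound–enzyme/substrate preincubation, 1 h reaction after NADPH regeneration solution, 20 min detection. Luciferin formed from proluciferin substrate is quantified by luminescence.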
Cytochrome P450 3A4 (Homo sapiens), sequence (P08684 whole entry, looked up): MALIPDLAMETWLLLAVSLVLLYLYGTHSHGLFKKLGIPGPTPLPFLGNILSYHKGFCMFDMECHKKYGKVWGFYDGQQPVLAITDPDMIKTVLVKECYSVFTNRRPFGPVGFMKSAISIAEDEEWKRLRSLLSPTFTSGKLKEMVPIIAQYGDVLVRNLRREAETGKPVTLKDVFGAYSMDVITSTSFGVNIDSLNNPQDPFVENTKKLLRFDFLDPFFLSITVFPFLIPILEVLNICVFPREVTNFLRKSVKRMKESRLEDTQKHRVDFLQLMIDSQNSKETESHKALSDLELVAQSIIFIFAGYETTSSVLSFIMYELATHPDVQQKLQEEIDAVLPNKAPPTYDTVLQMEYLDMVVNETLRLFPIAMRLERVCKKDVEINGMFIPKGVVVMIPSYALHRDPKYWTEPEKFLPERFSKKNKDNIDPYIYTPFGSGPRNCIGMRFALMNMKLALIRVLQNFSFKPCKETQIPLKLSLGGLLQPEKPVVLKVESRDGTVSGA

Test [10] concerns the target Nuclear receptor subfamily 1 group I member 2 (Homo sapiens) (UniProt O75469). Nature of the test: CYP3A4 induction through human pregnane X receptor (PXR) by small molecules, qHTS assay (AID 1346984). Further: nearly all actives have a fitted effect of over 40% in size. In a few lines: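 DPX-2 cells (HepG2 co-transfected with PXR and CYP3A4 promoter-luciferase) treated with compounds 24 h at 37C; luciferin-IPA CYP3A4 substrate 3uM final added for 3 h, then One-Glo; luminescence read. qHTS format.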

Test [11] shares this target. Kind of test: Human pregnane X receptor (PXR) activation by small molecules, qHTS assay (AID 1346985). Further: nearly all actives have a fitted effect of over 40% in size. The method in brief: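 DPX-2 cells (HepG2 co-transfected with a PXR response element and a CYP3A4-promoter luciferase construct) were seeded at 2,000 per well, rested 5 hr at 37C, then exposed to DMSO-dissolved compounds for 24 hr. Activation was read as luciferase luminescence.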

Test [12] deals with Cytochrome P450 2C9 (Homo sapiens) (UniProt P11712). Kind of test: Cytochrome P450 Family 2 Subfamily C Member 9 (CYP2C9) small molecule antagonists: luciferase reporter qHTS assay (AID 1671198). Further: nearly all actives have a fitted effect of over 50% in size. Further: potency means the concentration at half of the fitted maximal effect. In a few lines: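 P450-Glo proluciferin substrate with CYP2C9 enzyme; 10 min RT preincubation, then NADPH regeneration 1 h at 37C; luciferin detection reagent 20 min RT, luminescence in relative luminescence units.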
Cytochrome P450 2C9 (Homo sapiens), sequence (P11712 whole entry, looked up): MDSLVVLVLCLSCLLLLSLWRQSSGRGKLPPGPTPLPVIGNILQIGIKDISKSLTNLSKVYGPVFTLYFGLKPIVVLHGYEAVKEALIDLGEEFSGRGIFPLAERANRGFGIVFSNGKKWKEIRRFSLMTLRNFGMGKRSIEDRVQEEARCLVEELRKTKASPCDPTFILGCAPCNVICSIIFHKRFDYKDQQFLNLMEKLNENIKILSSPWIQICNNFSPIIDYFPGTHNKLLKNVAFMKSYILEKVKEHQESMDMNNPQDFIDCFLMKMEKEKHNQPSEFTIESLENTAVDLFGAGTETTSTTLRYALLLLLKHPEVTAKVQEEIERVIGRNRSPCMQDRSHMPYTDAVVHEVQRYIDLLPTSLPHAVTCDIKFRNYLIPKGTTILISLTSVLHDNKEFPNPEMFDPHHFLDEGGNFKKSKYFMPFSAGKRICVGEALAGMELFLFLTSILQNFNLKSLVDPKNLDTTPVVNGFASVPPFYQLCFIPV

Test [13] addresses Nuclear receptor subfamily 1 group I member 2 (Rattus norvegicus) (UniProt Q9R1A7). Kind of test: Rat pregnane X receptor (rPXR) activation by small molecules, qHTS assay (AID 1346983). Further: nearly all actives have a fitted effect of over 20% in size. Conditions: rPXR luciferase reporter cells, One-Glo luminescence, 24 h; max activation: hits give high values. In a few lines: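 Cell-based rPXR activation assay: rPXR cells, 2,000 per well, rested 5hr at 37 C, then exposed to compounds in DMSO for 24 hr at 37 C. Luciferase activity read by One-Glo luminescence after 30 min at room temperature.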

Test [14] in a line: Caspase-3/7 induction in HepG2 cells by small molecules, qHTS cell viability counter screen (AID 1346981). Further: series mostly up to about 92 µM; nearly all actives have a fitted effect of over 30% in size. The method in brief: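 Wild-type HepG2 cells (2,000/well) were allowed to settle for 5 hr at 37 C, 5% CO2, then dosed with compounds in DMSO by pin transfer. After 16 hr at 37 C, CellTiter-Fluor was added and fluorescence read 1 hr later.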
On the % scale 0 is the no-effect control and ±100 the full control effect.

Nuclear receptor subfamily 1 group I member 2 (Homo sapiens), sequence (O75469 whole entry, looked up): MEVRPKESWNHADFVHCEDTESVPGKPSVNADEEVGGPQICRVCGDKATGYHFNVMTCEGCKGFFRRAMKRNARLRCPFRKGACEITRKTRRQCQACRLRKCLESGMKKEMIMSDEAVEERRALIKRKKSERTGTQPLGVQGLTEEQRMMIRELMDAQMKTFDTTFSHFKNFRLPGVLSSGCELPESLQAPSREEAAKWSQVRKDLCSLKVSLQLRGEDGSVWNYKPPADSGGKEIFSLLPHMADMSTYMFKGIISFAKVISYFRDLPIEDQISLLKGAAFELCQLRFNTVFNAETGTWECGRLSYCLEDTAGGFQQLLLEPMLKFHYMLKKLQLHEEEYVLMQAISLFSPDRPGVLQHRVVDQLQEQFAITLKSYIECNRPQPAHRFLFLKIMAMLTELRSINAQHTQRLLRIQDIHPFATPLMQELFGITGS
Cytochrome P450 1A2 (Homo sapiens), sequence (P05177 whole entry, looked up): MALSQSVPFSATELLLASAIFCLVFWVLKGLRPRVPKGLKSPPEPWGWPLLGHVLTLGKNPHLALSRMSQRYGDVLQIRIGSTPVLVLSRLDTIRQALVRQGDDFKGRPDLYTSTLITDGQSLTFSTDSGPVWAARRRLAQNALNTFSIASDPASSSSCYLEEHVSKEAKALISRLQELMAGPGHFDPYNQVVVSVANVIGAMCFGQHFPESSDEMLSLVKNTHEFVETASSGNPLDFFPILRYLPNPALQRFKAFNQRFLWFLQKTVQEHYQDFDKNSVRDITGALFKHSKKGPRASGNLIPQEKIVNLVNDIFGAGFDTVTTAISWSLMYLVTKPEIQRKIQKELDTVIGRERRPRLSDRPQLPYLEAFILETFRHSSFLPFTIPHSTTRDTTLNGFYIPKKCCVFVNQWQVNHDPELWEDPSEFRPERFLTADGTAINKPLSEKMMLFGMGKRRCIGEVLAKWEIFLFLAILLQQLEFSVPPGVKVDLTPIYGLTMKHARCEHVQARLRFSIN
Cytochrome P450 2C19 (Homo sapiens), sequence (P33261 whole entry, looked up): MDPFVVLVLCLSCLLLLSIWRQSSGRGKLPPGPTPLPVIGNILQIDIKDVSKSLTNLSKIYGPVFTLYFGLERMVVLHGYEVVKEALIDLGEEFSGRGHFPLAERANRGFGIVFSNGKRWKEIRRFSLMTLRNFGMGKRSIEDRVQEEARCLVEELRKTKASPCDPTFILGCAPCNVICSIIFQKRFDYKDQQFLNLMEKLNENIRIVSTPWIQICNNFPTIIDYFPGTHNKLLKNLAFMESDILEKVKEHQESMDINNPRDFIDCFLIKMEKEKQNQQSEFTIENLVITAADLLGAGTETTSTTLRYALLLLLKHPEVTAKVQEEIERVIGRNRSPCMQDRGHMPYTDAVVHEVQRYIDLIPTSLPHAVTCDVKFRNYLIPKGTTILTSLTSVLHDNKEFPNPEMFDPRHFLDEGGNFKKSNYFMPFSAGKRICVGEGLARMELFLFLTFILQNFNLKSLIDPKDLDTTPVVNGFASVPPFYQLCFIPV
Cytochrome P450 2D6 (Homo sapiens), sequence (P10635 whole entry, looked up): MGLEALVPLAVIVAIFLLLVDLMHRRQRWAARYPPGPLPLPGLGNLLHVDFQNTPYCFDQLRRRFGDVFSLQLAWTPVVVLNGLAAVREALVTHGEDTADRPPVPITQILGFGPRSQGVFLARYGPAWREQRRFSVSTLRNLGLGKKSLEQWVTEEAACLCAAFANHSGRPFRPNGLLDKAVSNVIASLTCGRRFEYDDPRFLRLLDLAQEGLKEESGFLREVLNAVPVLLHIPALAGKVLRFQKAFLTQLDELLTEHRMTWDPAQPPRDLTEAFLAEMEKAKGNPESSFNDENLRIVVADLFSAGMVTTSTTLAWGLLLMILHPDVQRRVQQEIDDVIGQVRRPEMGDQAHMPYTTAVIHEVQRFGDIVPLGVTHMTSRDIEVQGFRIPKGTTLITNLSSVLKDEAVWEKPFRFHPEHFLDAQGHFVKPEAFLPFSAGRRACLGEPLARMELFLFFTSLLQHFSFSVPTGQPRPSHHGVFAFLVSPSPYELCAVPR
Voltage-gated inwardly rectifying potassium channel KCNH2 (Homo sapiens), sequence (Q12809 whole entry, looked up): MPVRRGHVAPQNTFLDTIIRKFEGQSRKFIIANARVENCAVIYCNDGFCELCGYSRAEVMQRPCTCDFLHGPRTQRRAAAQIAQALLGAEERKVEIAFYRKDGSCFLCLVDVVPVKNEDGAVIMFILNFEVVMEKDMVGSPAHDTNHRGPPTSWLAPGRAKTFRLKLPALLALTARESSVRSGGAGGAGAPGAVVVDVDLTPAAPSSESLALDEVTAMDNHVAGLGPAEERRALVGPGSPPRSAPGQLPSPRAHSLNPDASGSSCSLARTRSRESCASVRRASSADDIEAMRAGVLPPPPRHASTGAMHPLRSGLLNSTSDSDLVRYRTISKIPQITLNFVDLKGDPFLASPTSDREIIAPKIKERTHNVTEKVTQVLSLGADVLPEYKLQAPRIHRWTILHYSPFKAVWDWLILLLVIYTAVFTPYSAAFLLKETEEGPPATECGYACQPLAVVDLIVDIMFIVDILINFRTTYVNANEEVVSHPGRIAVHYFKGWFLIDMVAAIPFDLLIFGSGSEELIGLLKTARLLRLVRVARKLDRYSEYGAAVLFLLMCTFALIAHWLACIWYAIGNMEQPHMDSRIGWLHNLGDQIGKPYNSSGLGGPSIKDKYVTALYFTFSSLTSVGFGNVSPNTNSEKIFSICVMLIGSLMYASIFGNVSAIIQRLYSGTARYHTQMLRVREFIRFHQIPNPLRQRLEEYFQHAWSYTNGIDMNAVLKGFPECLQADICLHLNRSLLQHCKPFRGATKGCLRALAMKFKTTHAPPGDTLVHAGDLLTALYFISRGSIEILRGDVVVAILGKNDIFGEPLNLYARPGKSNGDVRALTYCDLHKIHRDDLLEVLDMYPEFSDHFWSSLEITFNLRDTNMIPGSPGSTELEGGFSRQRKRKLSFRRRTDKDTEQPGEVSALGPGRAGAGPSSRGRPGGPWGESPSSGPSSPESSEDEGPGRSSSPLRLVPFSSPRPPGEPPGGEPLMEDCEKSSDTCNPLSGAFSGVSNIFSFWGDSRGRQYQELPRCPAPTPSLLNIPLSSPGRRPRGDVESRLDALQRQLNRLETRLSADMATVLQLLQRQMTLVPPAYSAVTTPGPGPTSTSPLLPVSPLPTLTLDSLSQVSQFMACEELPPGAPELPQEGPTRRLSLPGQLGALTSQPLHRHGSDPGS
Nuclear receptor subfamily 1 group I member 2 (Rattus norvegicus), sequence (Q9R1A7 whole entry, looked up): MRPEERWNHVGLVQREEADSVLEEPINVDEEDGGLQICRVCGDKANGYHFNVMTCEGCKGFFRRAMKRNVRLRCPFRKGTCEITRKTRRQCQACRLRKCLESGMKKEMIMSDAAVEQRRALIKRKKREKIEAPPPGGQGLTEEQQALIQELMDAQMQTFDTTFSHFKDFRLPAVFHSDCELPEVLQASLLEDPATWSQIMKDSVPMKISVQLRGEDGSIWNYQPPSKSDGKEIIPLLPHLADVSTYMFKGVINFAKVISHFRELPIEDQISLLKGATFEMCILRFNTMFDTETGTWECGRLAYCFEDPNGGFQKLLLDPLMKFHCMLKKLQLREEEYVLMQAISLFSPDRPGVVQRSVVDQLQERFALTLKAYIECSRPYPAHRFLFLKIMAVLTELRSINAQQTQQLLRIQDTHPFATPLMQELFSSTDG

In the case of `Nc1ccc2ccccc2c1S(=O)(=O)O`, the Potency result in test [1], in [2] and in test [8] was “inactive” in each case. Besides, the molecule was classed as inactive in [3]. In addition, the Potency was 62.3 µM (active) in test [4]; 32.4 µM (active) in test [5]; 40.7 µM (active) in test [6]; 3.24 µM (active) in test [7]; 57.5 µM (active) in test [9].

For `COc1ccc(S(=O)(=O)Nc2nnc(CC(C)C)s2)cc1`, the Potency entry in test [1], in [2], in test [10], in test [11], in test [5] and in [7] was “inactive” throughout. Moreover, the Potency entry in test [8] and in test [9] was “inactive” each time. In addition, the molecule was classed as inactive in [3]. Moreover, the Potency in test [12] is 9.77 µM (active).

Turning to `C[C@]12CCC(=O)C=C1CC[C@@H]1[C@@H]2CC[C@@]2(C)[C@H]1CC[C@]2(O)C(=O)CO`, the Potency result in test [1], in test [2], in test [4], in [10], in [11] and in test [7] was “inactive” each time. In addition, the Potency entry in test [8] and in [9] was “inactive” in each case. In [3], the call was inactive. Further, the Potency in test [6] was 8.71 µM (active).

On to `Cc1cc2c(s1)Nc1ccccc1N=C2N1CCN(C)CC1`, for which the Potency entry in test [1], in [4], in test [10], in [11], in test [5] and in test [6] was “inactive” in each case. Also, the Potency result in test [12], in test [7], in [8] and in [9] was “inactive” in each case. Besides, in test [2], the Potency was 7.5 µM (active). Also, in test [3], the molecule was classed as inactive.

`COc1ccccc1N1CCN(CCCNc2cc(=O)n(C)c(=O)n2C)CC1`: the Potency result in [1], in [2], in test [10], in test [11], in test [6] and in test [12] was “inactive” each time. For the same molecule, the Potency result in test [7], in test [8] and in test [9] was “inactive” throughout. Further, the molecule was classed as inactive in [3]. For the same molecule, in [5], the Potency was 11 µM (active).

For the molecule `C=CCCC=C`, the Potency result in test [1], in [2], in test [4], in test [5], in [6] and in [12] was “inactive” throughout. Besides, the Potency result in test [7], in [8] and in [9] was “inactive” throughout. Besides, the molecule was called inactive in test [3].

As for `Cc1c(C(=O)NCCO)[n+](=O)c2ccccc2n1[O-]`, the Potency entry in [1], in test [2], in [10], in test [11], in test [5] and in test [6] was “inactive” in each case. Besides, the Potency result in test [12], in [7], in [8] and in test [9] was “inactive” each time. Also, in test [3], the outcome was inactive. The max activation in test [13] is -3.05%.

For `CCC(=O)c1ccc2c(c1)N(CCCN(C)C)c1ccccc1S2`, the Potency result in test [1], in test [2], in [4], in test [12] and in [9] was “inactive” throughout. Further, in test [3], the call was inactive. Also, the Potency in test [5] was 1.1 µM (active); in test [6], 11 µM (active); in [7], 1.82 µM (active); in test [8] it was 9.52 µM (active).

As to `CCCN(CCC)C(=O)C(CCC(=O)O)NC(=O)c1ccccc1` (configuration not stated), the Potency result in test [1], in test [2], in test [4], in test [10], in test [11] and in test [5] was “inactive” throughout. In addition, the Potency entry in [6], in [12], in test [7], in test [8] and in [9] was “inactive” throughout. Further, the outcome in [3] was inactive. Further, the max activation in test [13] was 0.444%.

For `CCCCNc1cc(C(=O)O)cc(S(N)(=O)=O)c1Oc1ccccc1`, the Potency result in [1], in [2], in test [14] and in test [8] was “inactive” in each case. Further, the molecule was classed as inactive in [3].
